Several values for one entry are separate records, joined by “and”; a condition that tells them apart may be missing. Equal values may be shown once. Inconclusive results are not listed. Some structures have more than one record in an assay (separate samples or runs), and their calls can disagree. Activity calls are given as the source filed them. Unless noted, the call rests on the fitted dose curve.

A short description of experiment [1]: Nuclear factor erythroid 2-related factor 2/antioxidant responsive element (Nrf2/ARE) small molecule agonists: qHTS cell viability counter screen in human keratinocytes (AID 1919968; active means well fitted cell-killing curve with a large enough effect in the repeat runs; further: nearly all actives have a fitted effect of over 55% in size). The method, boiled down: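 Parallel cytotoxicity read: KeratinoSens HaCaT cells, compound treatment 23 h, viability by CellTiter-Fluor fluorescence 1 h post-reagent.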
Experiment [2] can be described thus: Nuclear factor erythroid 2-related factor 2/antioxidant responsive element (Nrf2/ARE) small molecule agonists: luciferase reporter gene qHTS assay in human keratinocytes (AID 1919969). Further: nearly all actives have a fitted effect of over 35% in size. Further: potency means the concentration at half of the fitted maximal effect. On the technique in general: A reporter such as luciferase makes a cellular process visible.
For experiment [3], the target named is Gonadotropin-releasing hormone receptor (Homo sapiens) (UniProt P30968). Put plainly: Human gonadotropin-releasing hormone receptor (GnRHR) small molecule agonists, calcium flux assay in GnRHR-HEK293 cells (AID 1920063). Further: nearly all actives have a fitted effect of over 35% in size. Summed up: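 Calcium flux, agonist mode, human GnRHR stably integrated in HEK293; dye 1 h at 37 C before compound; Ex/Em=480/540 kinetic read, 3 min; 15 concentrations, triplicate.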
Gonadotropin-releasing hormone receptor (Homo sapiens), sequence (P30968 whole entry, looked up): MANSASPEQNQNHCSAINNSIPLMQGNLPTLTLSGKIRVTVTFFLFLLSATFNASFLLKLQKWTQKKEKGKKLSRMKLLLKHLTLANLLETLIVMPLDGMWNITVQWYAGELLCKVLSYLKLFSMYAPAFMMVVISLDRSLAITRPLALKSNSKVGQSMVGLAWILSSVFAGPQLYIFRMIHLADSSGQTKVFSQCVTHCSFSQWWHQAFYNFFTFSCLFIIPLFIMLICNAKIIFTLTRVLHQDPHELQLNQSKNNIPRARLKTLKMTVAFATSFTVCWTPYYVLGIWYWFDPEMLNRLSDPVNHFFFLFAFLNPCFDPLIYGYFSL
In general terms: Calcium assays in cells follow changes in intracellular calcium, usually with a dye or a luminescent sensor.

A short description of experiment [4]: G protein-coupled receptor (GPCR) small molecule agonists, calcium flux assay: HEK293 wild type cell line counter screen (AID 1920065). Summed up: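 Non-specific calcium responders were flagged by adding DMSO-dissolved compounds to dye-loaded cells and reading 480/540 nm fluorescence each second for 3 min; ATP served as positive control.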
Experiment [5] can be described thus: p53 small molecule agonists, cell-based qHTS assay with human liver microsomes (AID 1963577).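 Further: p53 response element beta-lactamase reporter cells with liver microsomes plus NADPH.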 The method, boiled down: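 With metabolic activation: human liver microsomes (0.5 mg/mL final) plus NADPH (0.5 mg/mL final) added alongside compounds to p53RE-bla cells; 16 h 37 C exposure; beta-lactamase read by LiveBLAzer fluorescence.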
The nature of experiment [6]: p53 small molecule agonists, cell-based qHTS assay with rat liver microsomes (AID 1963578). Summed up: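 Metabolic activation by rat liver microsomes and NADPH, each 0.5 mg/mL final, added right after compounds to p53RE-bla reporter cells (4,000/well, plated 5 h earlier). 16 h at 37 C, then LiveBLAzer substrate for 2 h at room temperature in the dark; fluorescence read-out.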
Background: In qHTS, concentration-response curves come from the screen itself.

Experiment [7] in a line: p53 small molecule agonists, cell-based qHTS assay with rat liver microsomes: qHTS cell viability counter screen (AID 1963580). Further: nearly all actives have a fitted effect of over 45% in size. The method, boiled down: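 Cytotoxicity counter screen: intracellular ATP measured by CellTiter-Glo luminescence in the same wells as the beta-lactamase reporter read, on HCT-116 p53RE-bla cells exposed 16 h at 37 C to compounds with rat liver microsomes and NADPH, each 0.5 mg/mL final.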

A short description of experiment [8]: p53 small molecule agonists, cell-based qHTS assay: qHTS cell viability counter screen (AID 1963581). Further: nearly all actives have a fitted effect of over 45% in size. The method, boiled down: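 Multiplexed with the reporter read, a CellTiter-Glo step (30 min, room temperature) gauges ATP-based viability of HCT-116 p53RE-bla cells after 16 h compound incubation at 37 C.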
Experiment [9] is described as follows: p53 small molecule agonists, cell-based qHTS assay (AID 1963582; active means well fitted activation curve with a large enough effect in the signal ratio in the repeat runs, not every such curve was filed as active; the % refers to the signal ratio). Summed up: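 Beta-lactamase reporter cells (p53RE-bla) treated with compounds for 16 h at 37 C; FRET substrate, 2 h, room temperature; fluorescence intensity.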
Experiment [10] has as its target 5-hydroxytryptamine receptor 2A (Homo sapiens) (UniProt P28223). Put plainly: 5-hydroxytryptamine receptor 2A (HTR2A) small molecule antagonists, cell-based qHTS assay (AID 1963586). Further: nearly all actives have a fitted effect of over 45% in size. Further: potency means the concentration at half of the fitted maximal effect. The method, boiled down:
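CHO cells stably expressing human HTR2A were plated for 18 h at 37 C, then loaded with calcium dye for 1 h. Compounds were preincubated 5 min at room temperature before DOI (4 nM solution) was added. Kinetic fluorescence was read for 3 min.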

Experiment [11] has the same target. Description: 5-hydroxytryptamine receptor 2A (HTR2A) small molecule agonists, cell-based qHTS assay (AID 1963587). Further: nearly all actives have a fitted effect of over 30% in size. Summed up:
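CHO cells stably expressing human HTR2A, plated 18 h, loaded with calcium dye 1 h at 37 C. Agonist mode: compounds added and intracellular calcium fluorescence recorded kinetically for 2 min at 1 sec intervals.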

The target in experiment [12] is Muscarinic acetylcholine receptor M1 (Homo sapiens) (UniProt P11229). Put plainly: Cholinergic receptor muscarinic 1 (CHRM1) small molecule antagonists, cell-based qHTS assay (AID 1963588). Further: nearly all actives have a fitted effect of over 40% in size. Summed up: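 Compounds were tested at 15 concentrations in three independent runs. Dye-loaded CHRM1-CHO cells were exposed 5 min at room temperature before stimulation by acetylcholine added at 50nM. Intracellular calcium was read kinetically on FDSS for 3 min.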
Muscarinic acetylcholine receptor M1 (Homo sapiens), sequence (P11229 whole entry, looked up): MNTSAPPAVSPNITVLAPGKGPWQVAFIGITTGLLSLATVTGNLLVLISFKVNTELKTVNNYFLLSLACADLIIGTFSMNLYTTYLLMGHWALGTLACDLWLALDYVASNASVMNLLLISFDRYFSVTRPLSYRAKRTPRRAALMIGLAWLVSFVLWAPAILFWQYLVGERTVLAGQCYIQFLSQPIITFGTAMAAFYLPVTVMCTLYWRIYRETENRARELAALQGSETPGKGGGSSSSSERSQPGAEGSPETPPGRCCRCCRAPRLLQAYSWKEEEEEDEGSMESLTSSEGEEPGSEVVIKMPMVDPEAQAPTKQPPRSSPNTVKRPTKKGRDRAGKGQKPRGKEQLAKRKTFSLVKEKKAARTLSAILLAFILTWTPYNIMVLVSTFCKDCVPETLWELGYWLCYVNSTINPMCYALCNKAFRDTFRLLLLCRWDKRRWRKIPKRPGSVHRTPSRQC

Experiment [13] has the same target. Put plainly: Cholinergic receptor muscarinic 1 (CHRM1) small molecule agonists, cell-based qHTS assay (AID 1963589). Further: nearly all actives have a fitted effect of over 35% in size. Summed up: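 qHTS, 15-point titration, 3 independent runs: compounds pin-transferred onto dye-loaded CHRM1-CHO cells (human M1), calcium fluorescence followed every second to detect agonism.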
A short description of experiment [14]: cAMP Responsive Elements (CRE) small molecule agonists, cell-based qHTS assay (AID 1963590). The method, boiled down: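 Quantitative HTS for CRE agonists: HEK 293T CRE-bla cells, overnight plating, 3 h compound incubation at 37 C/5% CO2, then 2 h room-temperature LiveBLAzer B/G FRET substrate loading.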
The nature of experiment [15]: cAMP Responsive Elements (CRE) small molecule antagonists, cell-based qHTS assay (AID 1963591; active means well fitted inhibition curve with a large enough effect in the signal ratio in the repeat runs, not every such curve was filed as active; the % refers to the signal ratio). Summed up:
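Fluorescence intensity from cleaved LiveBLAzer B/G substrate (2 h, room temperature) quantified CRE-bla activity in HEK 293T cells exposed 3 h to compound with 0.25 uM final NKH477.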

Experiment [16] deals with Beta-2 adrenergic receptor (Homo sapiens) (UniProt P07550). Put plainly: Adrenergic beta2 receptor (ADRB2) small molecule antagonists, cell-based qHTS assay (AID 1963592). Further: series mostly up to about 92 µM; nearly all actives have a fitted effect of over 50% in size. Summed up:
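Assay format: CHO-ADRB2 cells, 18-20hr seeding at 37C/5% CO2, then compound plus 1nM isoproterenol agonist mix for 0.5hr RT. Homogeneous time-resolved fluorescence cAMP detection after 1hr, expressed as 665/615 nm ratio.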

For experiment [17] the target is unchanged. Description: Adrenergic beta2 receptor (ADRB2) small molecule agonists, cell-based qHTS assay (AID 1963593).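 Further: CHO cells stably overexpressing human ADRB2.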 Summed up:
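CHO cells stably over-expressing ADRB2 were plated overnight at 37C, then dosed with compounds plus a stimulation mix containing 100uM IBMX and 25uM Ro-20-1724 for 0.5hr at room temperature. cAMP was measured by HTRF competition, 1hr.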

The target in experiment [18] is D(2) dopamine receptor (Homo sapiens) (UniProt P14416). Description: Dopamine D2 receptor (DRD2) small molecule agonists, cell-based qHTS assay (AID 1963594). Further: nearly all actives have a fitted effect of over 35% in size. The method, boiled down:
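HEK293 cells stably expressing human DRD2, pre-treated with PDE inhibitor Ro20-1724 (0.1 mM final) and compound 10 min at room temperature, then stimulated with NKH477 (200nM […]) for 30 min. cAMP read by HTRF (665/620 nm).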

The target is the same in experiment [19]. Put plainly: Dopamine D2 receptor (DRD2) small molecule antagonists, cell-based qHTS assay (AID 1963595; active means well fitted inhibition curve with a large enough effect in the signal ratio in the repeat runs, with a control signal flat; the % refers to the signal ratio). The method, boiled down:
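Readout: HTRF cAMP, cAMP-d2 competing with cellular cAMP for anti-cAMP cryptate, read after 1 h. Cells: DRD2-HEK293. Conditions: 0.1 mM Ro20-1724, 12 nM quinpirole, 200 nM NKH477, 30 min RT.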

Experiment [20] can be described thus: p53 small molecule agonists, cell-based qHTS assay with human liver microsomes: qHTS cell viability counter screen (AID 1963579). Further: nearly all actives have a fitted effect of over 45% in size. Summed up: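 Metabolic activation used human liver microsomes and NADPH, both 0.5 mg/mL final, over 16 hours at 37 C on p53RE-bla cells (4,000/well). Cytotoxicity measured by CellTiter-Glo luminescence, 30 min at room temperature.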

5-hydroxytryptamine receptor 2A (Homo sapiens), sequence (P28223 whole entry, looked up): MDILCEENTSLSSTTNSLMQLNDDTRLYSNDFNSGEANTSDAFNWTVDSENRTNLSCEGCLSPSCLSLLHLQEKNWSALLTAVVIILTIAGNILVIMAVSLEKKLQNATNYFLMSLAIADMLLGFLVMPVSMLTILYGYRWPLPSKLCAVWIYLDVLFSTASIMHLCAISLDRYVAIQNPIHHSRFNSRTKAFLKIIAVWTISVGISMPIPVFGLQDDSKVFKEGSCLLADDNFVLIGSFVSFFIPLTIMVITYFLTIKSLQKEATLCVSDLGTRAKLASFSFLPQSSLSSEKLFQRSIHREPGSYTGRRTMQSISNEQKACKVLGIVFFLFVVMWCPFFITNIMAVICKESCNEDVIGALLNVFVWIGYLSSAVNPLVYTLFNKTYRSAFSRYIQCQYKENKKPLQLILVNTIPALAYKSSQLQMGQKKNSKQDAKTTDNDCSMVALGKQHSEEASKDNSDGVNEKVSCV
Beta-2 adrenergic receptor (Homo sapiens), sequence (P07550 whole entry, looked up): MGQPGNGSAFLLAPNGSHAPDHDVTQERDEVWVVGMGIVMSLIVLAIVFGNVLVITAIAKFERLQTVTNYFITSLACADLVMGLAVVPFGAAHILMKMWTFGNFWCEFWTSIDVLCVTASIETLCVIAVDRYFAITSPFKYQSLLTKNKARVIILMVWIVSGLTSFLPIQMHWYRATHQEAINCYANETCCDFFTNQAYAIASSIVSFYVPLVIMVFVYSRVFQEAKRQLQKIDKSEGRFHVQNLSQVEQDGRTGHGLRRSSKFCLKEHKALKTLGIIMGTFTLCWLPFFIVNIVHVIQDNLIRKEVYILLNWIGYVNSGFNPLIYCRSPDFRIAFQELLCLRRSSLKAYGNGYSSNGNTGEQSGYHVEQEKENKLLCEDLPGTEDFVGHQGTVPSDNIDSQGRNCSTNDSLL
D(2) dopamine receptor (Homo sapiens), sequence (P14416 whole entry, looked up): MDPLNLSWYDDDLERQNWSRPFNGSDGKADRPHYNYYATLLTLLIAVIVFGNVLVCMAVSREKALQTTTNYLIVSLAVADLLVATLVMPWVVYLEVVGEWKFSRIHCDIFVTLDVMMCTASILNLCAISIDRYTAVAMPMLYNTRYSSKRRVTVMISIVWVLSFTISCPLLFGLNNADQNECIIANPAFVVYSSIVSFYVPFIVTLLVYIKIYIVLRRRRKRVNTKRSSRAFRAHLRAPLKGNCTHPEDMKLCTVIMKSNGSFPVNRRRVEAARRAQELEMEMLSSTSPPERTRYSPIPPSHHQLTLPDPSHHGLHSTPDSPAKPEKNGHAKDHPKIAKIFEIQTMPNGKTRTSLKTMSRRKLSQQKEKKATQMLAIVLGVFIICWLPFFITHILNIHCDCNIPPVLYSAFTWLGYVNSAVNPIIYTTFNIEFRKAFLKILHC

In the case of `N[C@@H](CCC(=O)Nc1ccc([N+](=O)[O-])cc1)C(=O)O`, the Potency entry in experiment [1], in experiment [2], in experiment [3], in experiment [4], in experiment [5] and in experiment [6] was “inactive” each time. Also, the Potency entry in experiment [7], in [8], in experiment [9], in experiment [10], in experiment [11] and in [12] was “inactive” throughout. Moreover, the Potency entry in experiment [13], in experiment [14], in experiment [15], in [16], in experiment [17] and in [18] was “inactive” each time. For the same compound, the Potency result in [19] was “inactive”.

On to `O=C(O)[C@@H](O)[C@H](O)[C@H](O)[C@@H](O)C(=O)O`, for which the Potency result in experiment [1], in experiment [2], in [3], in [4], in experiment [20] and in experiment [7] was “inactive” throughout. The Potency entry in experiment [8], in [9], in [10], in [11], in experiment [12] and in experiment [13] was “inactive” throughout. Also, the Potency result in experiment [14], in experiment [15], in [16], in experiment [17], in experiment [18] and in [19] was “inactive” throughout.

For the compound `CN(C)c1ccc(Cc2ccc(N(C)C)cc2)cc1`, the Potency result in [1], in experiment [3], in experiment [4], in experiment [6], in experiment [20] and in [7] was “inactive” in each case. For the same compound, the Potency result in [8], in [9], in [11], in [12], in experiment [13] and in experiment [14] was “inactive” in each case. Moreover, the Potency result in experiment [15], in experiment [16], in [17] and in experiment [18] was “inactive” throughout. Besides, the Potency entry in experiment [2] is “inactive and 34.4 µM (active)”; in experiment [10], 4.23 µM (active).

Turning to `Cc1ccc2oc(=O)ccc2c1`, the Potency entry in experiment [1], in experiment [2], in experiment [3], in experiment [4], in [20] and in [7] was “inactive” throughout. For the same compound, the Potency entry in experiment [8], in [10], in [11], in experiment [12], in experiment [13] and in experiment [14] was “inactive” throughout. Besides, the Potency entry in [15], in experiment [16], in experiment [17], in experiment [18] and in experiment [19] was “inactive” throughout.

As for `C1CCC(SSC2CCCCC2)CC1`, the Potency entry in experiment [1], in experiment [2], in experiment [3], in experiment [4], in [5] and in [20] was “inactive” each time. For the same compound, the Potency entry in experiment [7], in experiment [8], in experiment [9], in experiment [10], in experiment [11] and in experiment [12] was “inactive” in each case. The Potency result in experiment [13], in [14], in experiment [16], in experiment [17] and in experiment [19] was “inactive” throughout.

Turning to `O=S(=O)(O)c1cccc(S(=O)(=O)O)c1`, the Potency entry in experiment [1], in [2], in experiment [3], in [4], in [5] and in experiment [6] was “inactive” each time. The Potency result in experiment [20], in experiment [7], in experiment [8], in experiment [9], in [10] and in experiment [11] was “inactive” in each case. Besides, the Potency result in experiment [12], in experiment [14], in experiment [15], in experiment [17], in experiment [18] and in [19] was “inactive” each time.

For `O=c1cccc[nH]1`, the Potency entry in experiment [1], in experiment [2], in experiment [3], in [4], in [6] and in [20] was “inactive” each time. Also, the Potency result in [7], in experiment [8], in experiment [9], in [10], in experiment [11] and in [12] was “inactive” throughout. In addition, the Potency result in experiment [13], in [14], in experiment [15], in experiment [16], in experiment [17] and in [18] was “inactive” in each case.

With `Nc1nnnn1-c1ccccc1`, the Potency result in experiment [1], in [2], in experiment [3], in experiment [4], in [5] and in experiment [6] was “inactive” throughout. The Potency entry in experiment [20], in experiment [7], in [8], in [9], in experiment [10] and in [11] was “inactive” throughout. Moreover, the Potency entry in experiment [13], in experiment [14], in experiment [15], in [16], in experiment [17] and in experiment [19] was “inactive” in each case.

The values above are taken from PubChem BioAssay (Tox21).
